Assay outcomes deposited in PubChem by National Center for Advancing Translational Sciences (NCATS).
A selection: hits, their analogues and other compounds. The true share with any hit is near 9.2%.
ELG1 repair inh: blocks ELG1-dependent DNA repair in HEK293T cells; HEK293T ELG1-luciferase reporter, luminescence, 16 h; DNA damage induced by 5-fluorouridine; Potency, µM (doses to about 46.1 µM), inactives show at the highest dose activity change, negative = inhibition, actives largely listed as inhibitors; 330,000 tested, 2.3% active; also: % is scaled to controls: 0 for no effect and ±100 for the full control effect; nearly all actives have a fitted effect of over 55% in size
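DMSO vehicle served as the neutral condition. Each well held 2,000 cells given 5-fluorouridine plus compound; after 16 hr at 37 °C/5% CO2, ONE-Glo was added and luciferase measured 30 min later.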
FLuc counter: inhibits or activates purified firefly luciferase, miR-21 counter-screen; purified FLuc, Km substrates, luminescence inhibition; Potency, µM (doses to about 57.5 µM), for inactives: at the top dose activity change, negative = inhibition, most hits filed as inhibitors; 360,000 tested, 6.9% active;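 also: plate controls were vehicle for no effect and reference inhibitor for full effect; nearly all actives have a fitted effect of over 55% in size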
Target sequence (P08659 whole entry, looked up): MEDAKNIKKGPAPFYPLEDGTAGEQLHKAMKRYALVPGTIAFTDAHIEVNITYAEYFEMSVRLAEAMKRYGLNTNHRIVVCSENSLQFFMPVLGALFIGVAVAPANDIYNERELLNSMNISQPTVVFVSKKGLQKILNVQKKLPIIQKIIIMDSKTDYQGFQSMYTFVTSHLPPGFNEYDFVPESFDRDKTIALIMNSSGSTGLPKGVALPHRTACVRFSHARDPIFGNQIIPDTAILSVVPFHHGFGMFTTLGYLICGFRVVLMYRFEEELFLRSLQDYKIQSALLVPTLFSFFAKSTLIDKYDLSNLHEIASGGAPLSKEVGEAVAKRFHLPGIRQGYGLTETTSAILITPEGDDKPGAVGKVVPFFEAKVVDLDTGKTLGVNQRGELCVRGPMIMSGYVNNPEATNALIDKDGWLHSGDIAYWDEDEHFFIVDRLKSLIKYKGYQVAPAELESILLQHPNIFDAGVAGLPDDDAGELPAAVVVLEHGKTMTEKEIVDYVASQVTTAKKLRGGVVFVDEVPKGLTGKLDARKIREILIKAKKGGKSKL
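Biochemical qHTS of compounds, final roughly 60 µM downward over six points, against 10 nM purified firefly luciferase using Km concentrations of substrates (10 uM D-luciferin, 10 uM ATP) in Tris acetate pH 7.5 buffer; luminescence output.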
SMN2 splice enh: increases expression of the SMN2 splice variant; HEK293 SMN2-luciferase splicing reporter, luminescence, 30-36 h; Potency, µM (highest dose often 46.1 µM), without a hit: at the top dose activity change, positive = activation, most hits filed as activators; 210,000 tested, 2.8% active; AID 1458; also: % of control where 0% means no effect; nearly all actives have a fitted effect of over 55% in size
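HEK293 cells carry an SMN2 […]–luciferase reporter in which exon 7 inclusion puts luciferase in frame. Cells were plated 10-12 h before compound addition, then incubated 30-36 h at 37C. ONE-Glo luminescence was read; sodium butyrate at 4.5 mM final served as control.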
NPC1 prom act: NPC1 promoter activation | Huh7 NPC1 promoter luciferase reporter, 24 h | Potency, µM (highest dose often 9.22 µM), inactives show top-dose activation, most hits filed as activators | 320,000 tested, 2.4% active; also: % of control where 0% means no effect; nearly all actives have a fitted effect of over 60% in size
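Huh7 reporter cells (NPC1 promoter driving luciferase) are dosed with compound for 24 h at 37 °C, 5% CO2; luciferase detection reagent is then added and luminescence measured after 10 min at ambient temperature.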
ELG1 genotoxic: inducers of genotoxicity in HEK293T ELG1-luciferase cells | HEK293T ELG1-luciferase reporter, luminescence, 16 h | Potency, µM (highest dose often 46 µM), inactives show at the top dose activity change, positive = activation, actives largely listed as activators | 330,000 tested, 1.3% active; also: % of control where 0% means no effect; nearly all actives have a fitted effect of over 60% in size
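Genotoxicity was scored as increased ELG1-luciferase reporter signal, measured by ONE-Glo luminescence (30 min, room temperature). Compound or vehicle exposure of the HEK293T reporter cells lasted 16 hr at 37°C.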
Rab9 promoter act: activators of Rab9 promoter; AID 485297; 320,000 tested, 2.8% active; Potency, µM (series often up to 9.22 µM), without a hit: at the highest dose activation, negative = inhibition, most hits filed as activators; Huh7 Rab9 promoter-luciferase reporter, luminescence, 24 h; also: % of control where 0% means no effect; nearly all actives have a fitted effect of over 60% in size
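Quantitative HTS format; Huh7 Rab9-luciferase reporter cells (1500/well) receive compound 2 h post-plating, incubate 24 h at 37 °C, then get luciferase reagent for 10 min before luminescence reading.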
* marks the source's active call; other numbers are inactive results; u = inconclusive; x = no result shown; ! = not confirmed by another sample. Calls follow the shape of the dose curve; as a rule, active = well fitted curve in the direction sought with a large enough effect; inconclusive = small, poorly fitted or top-dose-only effect, or another doubt; inactive = no such curve, though single readings can be large; an effect the other way counts as inactive or inconclusive. Potency is read from the fitted curve at half-maximal effect.

SMILES | ELG1 repair inh | FLuc counter | SMN2 splice enh | NPC1 prom act | ELG1 genotoxic | Rab9 promoter act
O=C(COc1ccccc1-c1nc(-c2ccccc2)no1)Nc1ccccc1[N+](=O)[O-] | x | -14% | x | x | x | x
COc1ccc(NS(=O)(=O)c2cc(NC(=O)c3ccncc3)ccc2N2CCOCC2)cc1 | -5% | 3% | 7.9µM* | -1% | 3% | 0%
Cc1ccc(Nc2cc(C)nn2-c2nc(C)cc(C)n2)cc1 | 15µM* | -2% | -40% | -4% | -2% | -13%
Cc1ccc(-c2nc3sc(CCNC(=O)c4ccc(Br)o4)c(C)n3n2)cc1 | x | 11µM* | x | x | x | x
O=C(OCC(=O)N1CCN(C(=O)COC(=O)c2ccc(O)cc2O)CC1)c1ccc(O)cc1O | -8% | 0% | x | -2% | 4% | 0%
COc1ccc(Cc2nn3c(Cn4nnc5ccccc54)nnc3s2)cc1 | u | 11µM* | -59% | 3% | -5% | -2%
COc1cccc(Nc2nc(-c3cccc(N4C(=O)c5ccccc5C4=O)c3)cs2)c1 | 1% | 2.4µM* | 21% | 13% | 8% | 7%
O=C(NC(=S)Nc1ccc(CN2CCOCC2)cc1)c1cc2ccccc2o1 | u | -2% | 7% | 6% | 15% | 19%
Cc1cccc(Cn2c(COc3ccccc3)nc3ccccc32)c1 | x | u | -16% | x | x | x
Cc1ccc(NC(=O)c2cc(=O)c3ccccc3o2)cc1S(=O)(=O)N1CCCCC1 | 16µM* | 6% | -22% | -8% | -17% | 0%
CCOc1ccc(CCNC(=O)Cc2ccc(NC(=O)C3=C(C)OCCS3)cc2)cc1 | u | 4.3µM* | x | u | 7% | u
Cc1cc(Cl)c(S(=O)(=O)Nc2cccc(O)c2)cc1OCC(N)=O | 15% | 1% | 4µM* | -2% | 2% | -2%
N#CCSc1ccccc1NC(=O)COC(=O)Cc1c[nH]c2ccccc12 | 18% | -6% | x | 0% | 1% | 3%
O=C(Nc1ccccc1)N1CCN(c2nc(-c3ccccc3)ns2)CC1 | 23µM* | -13% | x | 0% | -6% | -5%
COc1ccccc1NC(=O)c1ccc2c(c1)C(=O)N(c1ccccc1OC)C2=O | -12% | u | x | -1% | 6% | -5%
CCCCOC(=O)c1ccc(NC(=O)c2c(OC)cccc2OC)cc1 | 2% | -9% | -14% | -7% | 0% | -3%
O=C(CSc1nnc(NC(=O)c2ccccc2F)s1)NC1CCCC1 | u | 11µM* | x | u | 8% | 3.2µM*
COc1ccc(-c2cc(C(F)(F)F)n3nc(C(=O)OC(C)C)cc3n2)cc1 | x | -1% | x | x | x | x
COc1ccc(NC(=O)C2CCC2)cc1S(=O)(=O)Nc1cc(C)ccc1Br | 23µM* | x | x | x | -9% | x
CCCCCCOC(=O)c1ccc(N)cc1 | u | 11µM* | x | u | u | u
N#Cc1c(C(F)(F)F)cc(-c2ccc(F)cc2)[nH]c1=O | 18µM* | u | -5% | 1% | -4% | -1%
c1ccc(COc2ccc(OCCCn3cncn3)cc2)cc1 | u | 4.3µM* | 10µM* | 1.6µM* | 4.1µM* | 2.5µM*
Cc1[nH]c2ccccc2c1C(=O)CSC(=S)N1CCOCC1 | u | 21µM* | x | 21% | 10% | u
C=CCNC(=O)C1CC(=O)N(c2ccc(OCC(=O)Nc3ccccc3)cc2)C1 (stereo unspecified) | u | 12µM* | 13µM* | 2.8µM* | u | 3.5µM*
COc1ccc(Nc2ncnc3ccc([N+](=O)[O-])cc23)c(OC)c1 | u | -1% | -19% | -1% | -7% | -3%
SMILES | ELG1 repair inh | FLuc counter | SMN2 splice enh | NPC1 prom act | ELG1 genotoxic | Rab9 promoter act
CCN1CCN(c2ccc(S(=O)(=O)N3CCCCC3)cc2NC(=O)c2ccc([N+](=O)[O-])s2)CC1 | u | -1% | x | -12% | -12% | -20%
Cn1c(NNC(=O)c2ccc(C(C)(C)C)cc2)cc(=O)n(C)c1=O | 10% | -14% | 13% | -2% | 4% | -1%
NS(=O)(=O)c1ccc(NC(=O)/C=C/c2ccc3c(c2)OCO3)cc1 | u | -9% | -11% | 5% | 10% | -1%
CC(=O)Nc1ccc(C2=CC(=O)C[C@H](c3ccc(Cl)cc3)C2)cc1 | u | -11% | x | -3% | 0% | -5%
CC(C)Oc1ccc(S(=O)(=O)N2CCOCC2)cc1NC(=O)Cc1cccs1 | -12% | 1% | x | -3% | -1% | 1%
O=C(N/N=C/c1ccc(Cl)cc1Cl)c1ccc2nc[nH]c2c1 | u | 9.5µM* | x | 8% | 18% | 24%
CCOC(=O)C(=CNc1ccc(-c2ccco2)c(Cl)c1)C(=O)OCC | u | -20% | x | 1% | -9% | 0%
N/C(=N\OC(=O)c1ccccc1[N+](=O)[O-])c1ccccn1 | u | 2.1µM* | -5% | 1.8µM* | u | 1.6µM*
CCCN(CCC)C(=O)Cn1c(SCc2cccc(C(F)(F)F)c2)nc2cccnc21 | x | -1% | x | x | x | x
Cc1cc(Cl)ccc1Oc1ncnc2onc(C)c12 | 8% | 0% | 4% | -6% | 1% | -3%
Cc1ccccc1C(=O)O/N=C(\c1ccccc1)c1ccccn1 | -9% | 21µM* | 20% | 0% | -2% | 0%
CCc1ccc(C2CC(=O)c3c([nH]c(C(=O)OC4CCC(C)CC4)c3C)C2)cc1 (stereo unspecified) | x | 1% | 9% | x | x | x
CCOC(=O)C1CCCN(CCC(=O)Nc2cccc(C)c2)C1 (stereo unspecified) | u | 15µM*! | 6% | 3.5µM* | u | 3.2µM*
CCc1ccc(S(=O)(=O)/N=C2\C=C(Nc3ccc(O)cc3)C(=O)c3ccccc32)cc1 | 3.3µM* | u | x | -41% | -28% | -48%
Brc1ccc(-c2ncc3ccccn23)cc1 | u | 13µM* | x | 3.2µM* | u | 3.2µM*
CCN(CC)CCNC(=O)c1ccc2c(=O)n3nc(Nc4cccc(Cl)c4C)sc3nc2c1 | x | -2% | x | x | x | x
COCCn1c(C)cc(C(=O)COC(=O)c2cccc(O)c2)c1C | u | 0.11µM* | x | u | u | u
O=C(CCc1ccccc1)NCCc1csc(-c2cccc(F)c2)n1 | x | 0% | x | x | x | x
O=C(COC(=O)c1cccc([N+](=O)[O-])c1)c1ccc2c(c1)OCO2 | u | 2.7µM* | x | 3.5µM* | 21µM* | 2.5µM*
C/C(=N/NC(=O)c1ccccn1)c1ccco1 | u | 5.4µM* | u | 0.89µM* | 17% | 0.5µM*
COc1ccccc1NC(=O)N1CCc2[nH]c3ccc(Cl)cc3c2C1 | 16µM* | -2% | -9% | 0% | 1% | -4%
COc1ccccc1CNCC(=O)Nc1cc(S(=O)(=O)N2CCCCCC2)ccc1Cl | 23µM* | 4% | x | 1% | -12% | -3%
O=C1/C(=C\c2ccc(O)c(O)c2)C(c2ccccc2)=NN1c1ccccc1 | -5% | 19µM* | -2% | -12% | 8% | -13%
COc1ccc(OC)c(Nc2cc(C(=O)NCc3ccccc3)c3ccccc3n2)c1 | x | -8% | 2% | x | x | x
